Assay results taken from the supplement of paper PMC9446081.
± gives the standard deviation of the averaged measurements.

Each molecule was assayed against MurC (UniProt C4ZRI6) (assay: relative enzymatic activity vs untreated control (fraction); higher = less inhibition). Details: 100 µM; incubation time: 2 h at 37 C.
Sequence of MurC (C4ZRI6 whole entry, looked up): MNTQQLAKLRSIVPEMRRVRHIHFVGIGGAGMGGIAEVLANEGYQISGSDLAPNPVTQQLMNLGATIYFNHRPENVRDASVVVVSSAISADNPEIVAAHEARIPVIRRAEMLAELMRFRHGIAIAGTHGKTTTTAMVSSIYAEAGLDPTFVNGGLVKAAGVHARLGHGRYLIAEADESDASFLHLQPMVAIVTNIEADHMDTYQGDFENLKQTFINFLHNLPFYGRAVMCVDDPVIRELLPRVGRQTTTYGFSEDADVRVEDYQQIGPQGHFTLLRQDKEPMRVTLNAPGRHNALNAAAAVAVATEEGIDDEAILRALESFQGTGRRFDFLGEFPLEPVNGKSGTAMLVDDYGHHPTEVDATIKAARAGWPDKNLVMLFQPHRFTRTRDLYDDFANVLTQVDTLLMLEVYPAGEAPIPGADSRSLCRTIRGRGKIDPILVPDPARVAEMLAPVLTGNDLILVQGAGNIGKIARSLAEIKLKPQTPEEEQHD
Method: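 In vitro enzymatic inhibition assays (ProFoldin kits) for 12 purified essential E. coli enzymes or complexes, each treated with 218 active antibacterial compounds at 100 µM for 2 h at 37°C. Read-outs were fluorescence or absorbance (phosphate detection, dye binding), converted to activity via standard curves and expressed relative to untreated DMSO controls.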
With `CCn1cc(C(=O)O)c(=O)c2cnc(N3CCNCC3)nc21` the relative enzymatic activity was 0.99 ± 0.052. In the case of `O=C1CN(N=Cc2ccc([N+](=O)[O-])o2)C(=O)N1`, the relative enzymatic activity is reported as 1.051 ± 0.0033. With `CON=C1CN(c2nc3c(cc2F)c(=O)c(C(=O)O)cn3C2CC2)CC1CN.CS(=O)(=O)O` (stereo not given) the relative enzymatic activity was 0.669 ± 0.18. `NCCCC[C@H](NC(=O)[C@@H](NC(=O)[C@H](Cc1c[nH]c2ccccc12)NC(=O)[C@H](CCCCN)NC(=O)[C@H](CCCCN)NC(=O)[C@H](Cc1c[nH]c2ccccc12)NC(=O)[C@H](Cc1c[nH]c2ccccc12)NC(=O)[C@H](CCCCN)NC(=O)[C@@H](N)CCCCN)C(c1ccccc1)c1ccccc1)C(N)=O` showed a relative enzymatic activity of 0.995 ± 0.015. `CN(C)c1cc(CNCC(C)(C)C)c(O)c2c1C[C@H]1C[C@H]3[C@H](N(C)C)C(=O)[C@H](C(N)=O)C(=O)[C@@]3(O)C(=O)[C@@H]1C2=O` was tested, and the relative enzymatic activity was 1.13 ± 0.062. With `NC(=O)NN=Cc1ccc([N+](=O)[O-])o1` the relative enzymatic activity was 1.05 ± 0.014. `CCC1OC(=O)C(C)C(=O)C(C)C(OC2OC(C)CC(N(C)C)C2O)C(C)(OC)CC(C)C(=O)C(C)C2N(CCCCn3cnc(-c4cccnc4)c3)C(=O)OC12C` (stereo not given) gave a relative enzymatic activity of 0.741 ± 0.33. Molecule `NC[C@H]1OB(O)c2c(OCCCO)cccc21` has a relative enzymatic activity of 0.977 ± 0.052. With `CC[C@H]1OC(=O)[C@H](C)[C@@H](O[C@H]2C[C@@](C)(OC)[C@@H](O)[C@H](C)O2)[C@H](C)[C@@H](O[C@@H]2O[C@H](C)C[C@H](N(C)C)[C@H]2O)[C@](C)(O)C[C@@H](C)CN(C)[C@H](C)[C@@H](O)[C@]1(C)O` the relative enzymatic activity was 1.06 ± 0.02. `CN[C@@H]1[C@H](O[C@H]2[C@H](O[C@@H]3[C@@H](O)[C@H](O)[C@@H](NC(=N)N)[C@H](O)[C@H]3NC(=N)N)O[C@@H](C)[C@]2(O)CO)O[C@@H](CO)[C@H](O)[C@H]1O.CN[C@@H]1[C@H](O[C@H]2[C@H](O[C@@H]3[C@@H](O)[C@H](O)[C@@H](NC(=N)N)[C@H](O)[C@H]3NC(=N)N)O[C@@H](C)[C@]2(O)CO)O[C@@H](CO)[C@H](O)[C@H]1O` was tested, and the relative enzymatic activity was 0.963 ± 0.063. `O=C1OC(=O)[C@H]2[C@@H]1[C@H]1CC[C@H]2O1` gave a relative enzymatic activity of 1.18 ± 0.093. Work on `CN(C)C1C(O)=C(C(N)=O)C(=O)C2(O)C(O)=C3C(=O)c4c(O)cccc4C(C)(O)C3C(O)C12.Cl` (stereo not given) yielded a relative enzymatic activity of 1.09 ± 0.081. `COc1cc2c(cc1OC)C(=O)C(CC1CCN(Cc3ccccc3)CC1)C2.Cl` (stereo not given) gave a relative enzymatic activity of 0.993 ± 0.29. With `COc1c(N2CC3CCCNC3C2)c(F)cc2c(=O)c(C(=O)O)cn(C3CC3)c12.Cl` (stereo not given) the relative enzymatic activity was 1.01 ± 0.025. `CC(=O)OCC1=C(C(=O)[O-])N2C(=O)C(NC(=O)Cc3cccs3)C2SC1.[Na+]` (stereo not given) gave a relative enzymatic activity of 1.08 ± 0.043. In the case of `CN(C)CCOC(c1ccccc1)c1ccccc1.Cn1c(=O)c2[nH]c(Cl)nc2n(C)c1=O`, the relative enzymatic activity is reported as 1.02 ± 0.026. `COC12C(COC(N)=O)C3=C(C(=O)C(C)=C(N)C3=O)N1CC1NC12` (stereo not given) showed a relative enzymatic activity of 0.719 ± 0.092. In the case of `C=CC1=C(C(=O)O)N2C(=O)[C@@H](NC(=O)/C(=N\OCC(=O)O)c3csc(N)n3)[C@H]2SC1`, the relative enzymatic activity is reported as 1.12 ± 0.017. For `N[C@@H](C(=O)N[C@@H]1C(=O)N2C(C(=O)O)=C(Cl)CC[C@H]12)c1ccccc1`, the relative enzymatic activity was 0.967 ± 0.054. With `CS(=O)(=O)c1ccc(C(O)C(CF)NC(=O)C(Cl)Cl)cc1` (stereo not given) the relative enzymatic activity was 1.04 ± 0.036. Molecule `Cc1cn([C@H]2C[C@H](N=[N+]=[N-])[C@@H](CO)O2)c(=O)[nH]c1=O` has a relative enzymatic activity of 1.08 ± 0.11. `Cn1cc(-c2[nH]c3cc(NC(=O)[C@H](N)C4CCCCC4)cc4c3c2C=NNC4=O)cn1` gave a relative enzymatic activity of 0.943 ± 0.039. Molecule `CCC=C(C(=O)NC1C(=O)N2C(C(=O)OCOC(=O)C(C)(C)C)=C(COC(N)=O)CSC12)c1csc(N)n1.Cl` (stereo not given) has a relative enzymatic activity of 0.843 ± 0.14. For `CN(C)C1C(O)=C(C(N)=O)C(=O)C2(O)C(O)=C3C(=O)c4c(O)ccc(Cl)c4C(C)(O)C3CC12.Cl` (stereo not given), the relative enzymatic activity was 1.05 ± 0.02. In the case of `CN(C)CCC=C1c2ccccc2COc2ccc(CC(=O)O)cc21.Cl`, the relative enzymatic activity is reported as 0.905 ± 0.018. Molecule `CCn1cc(C(=O)O)c(=O)c2cc(F)c(N3CCNCC3)cc21` has a relative enzymatic activity of 1 ± 0.082. For `CC1COc2c(C3(N)CC3)c(F)cc3c(=O)c(C(=O)O)cn1c23.CS(=O)(=O)O` (stereo not given), the relative enzymatic activity was 0.958 ± 0.027. `NCC[C@H](O)C(=O)N[C@@H]1C[C@H](N)[C@@H](O[C@H]2O[C@H](CN)[C@@H](O)[C@H](O)[C@H]2O)[C@H](O)[C@H]1O[C@H]1O[C@H](CO)[C@@H](O)[C@H](N)[C@H]1O` gave a relative enzymatic activity of 1.05 ± 0.11. `CO/N=C(\C(=O)N[C@@H]1C(=O)N2C(C(=O)O)=C(C)CS[C@H]12)c1csc(N)n1` gave a relative enzymatic activity of 0.884 ± 0.037. Work on `CC[C@@H](C)CCCCC(=O)N[C@@H](CCN)C(=O)N[C@H](C(=O)N[C@@H](CCN)C(=O)N[C@H]1CCNC(=O)[C@H]([C@@H](C)O)NC(=O)[C@H](CCN)NC(=O)[C@H](CCN)NC(=O)[C@H](CC(C)C)NC(=O)[C@@H](Cc2ccccc2)NC(=O)[C@@H](CCN)NC1=O)[C@@H](C)O` yielded a relative enzymatic activity of 1.03 ± 0.032. `CC[C@H](C)C[C@H](C)CCCCCCCCC(=O)N[C@H]1C[C@@H](O)[C@@H](NCCN)NC(=O)[C@@H]2[C@@H](O)CCN2C(=O)[C@H]([C@H](O)CCN)NC(=O)[C@H]([C@H](O)[C@@H](O)c2ccc(O)cc2)NC(=O)[C@@H]2C[C@@H](O)CN2C(=O)[C@H]([C@@H](C)O)NC1=O` gave a relative enzymatic activity of 0.94 ± 0.061. Work on `O=C(O)c1cn(C2CC2)c2cc(N3CCNCC3)c(F)cc2c1=O` yielded a relative enzymatic activity of 1.03 ± 0.014. `O=C1C=CC(=O)N1` gave a relative enzymatic activity of 0.992 ± 0.03. For `Nc1ncn(C2OC(CO)C(O)C2O)c(=O)n1` (stereo not given), the relative enzymatic activity was 0.989 ± 0.025. Molecule `CCC(C)C1NC(=O)C(CCNCS(=O)(=O)[O-])NC(=O)C(NC(=O)C(CCNCS(=O)(=O)[O-])NC(=O)C(NC(=O)C(CCNCS(=O)(=O)[O-])NC(=O)CCCCC(C)C)C(C)O)CCNC(=O)C(C(C)O)NC(=O)C(CCNCS(=O)(=O)[O-])NC(=O)C(CCNCS(=O)(=O)[O-])NC(=O)C(C(C)CC)NC1=O.[Na+].[Na+].[Na+].[Na+].[Na+]` (stereo not given) has a relative enzymatic activity of 1.05 ± 0.03. For `CO/N=C(\C(=O)N[C@@H]1C(=O)N2C(C(=O)O)=C(C[N+]3(C)CCCC3)CS[C@H]12)c1csc(N)n1`, the relative enzymatic activity was 0.8921 ± 0.007. For `C[C@H]1c2cccc(O)c2C(=O)C2=C(O)[C@]3(O)C(=O)[C@@H](C(N)=O)C(=O)[C@@H](N(C)C)[C@@H]3[C@@H](O)[C@@H]21`, the relative enzymatic activity was 0.97 ± 0.064. In the case of `Cc1nnc(SCC2=C(C(=O)O)N3C(=O)[C@@H](NC(=O)Cn4cnnn4)[C@H]3SC2)s1`, the relative enzymatic activity is reported as 0.988 ± 0.078. `Cc1nnc(SCC2=C(C(=O)[O-])N3C(=O)C(NC(=O)Cn4cnnn4)C3SC2)s1.[Na+]` (stereo not given) was tested, and the relative enzymatic activity was 1.05 ± 0.11. `COC(=O)N/N=C/c1ccc([N+](=O)[O-])o1` was tested, and the relative enzymatic activity was 1.01 ± 0.15.
